Test [1] deals with Lysosomal acid glucosylceramidase (Homo sapiens) (UniProt P04062). The test can be described thus: Glucocerebrosidase-p2 (AID 348; in the data active = potency below about 10 µM; note: potency is the fitted concentration of half-maximal effect). The conditions noted are these: purified GBA, blue fluorogenic substrate, 40 min. An outline of the steps: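 Compounds titrated from 0.6 nM upwards against 0.2 nM enzyme in pH 5.9 citric acid/KH2PO4, taurocholate, tween-20; blue fluorogenic substrate 80 uM, 40 min room temperature, stopped and read Ex 365/Em 440 for AC50.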
Sequence of Lysosomal acid glucosylceramidase (Homo sapiens) (P04062 whole entry, looked up): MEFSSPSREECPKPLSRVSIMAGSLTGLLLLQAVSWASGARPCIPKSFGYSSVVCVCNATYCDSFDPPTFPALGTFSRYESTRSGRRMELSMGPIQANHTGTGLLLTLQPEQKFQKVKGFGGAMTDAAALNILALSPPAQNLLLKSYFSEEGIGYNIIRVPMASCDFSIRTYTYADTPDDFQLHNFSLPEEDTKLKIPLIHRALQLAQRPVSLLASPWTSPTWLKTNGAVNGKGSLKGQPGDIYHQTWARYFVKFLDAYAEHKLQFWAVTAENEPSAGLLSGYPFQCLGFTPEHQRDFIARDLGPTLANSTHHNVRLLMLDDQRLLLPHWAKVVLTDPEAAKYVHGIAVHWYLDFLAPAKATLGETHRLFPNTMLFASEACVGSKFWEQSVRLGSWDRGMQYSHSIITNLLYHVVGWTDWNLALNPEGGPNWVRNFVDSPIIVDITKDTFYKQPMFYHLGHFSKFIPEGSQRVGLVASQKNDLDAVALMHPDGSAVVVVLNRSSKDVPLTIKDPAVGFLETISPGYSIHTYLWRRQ

Test [2] can be described thus: AP1 Signaling Pathway (AID 357).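 Note: ME-180 reporter cells stimulated with EGF at its EC50 level; % is set by controls: 0 for no effect and ±100 for the full control effect.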 The conditions noted are these: ME-180 AP-1-bla reporter, EGF-induced, beta-lactamase ratio, 5 h; at 7.69 µM (top of the series) unless noted. The essentials:
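First, ME-180 AP-1-bla cells were cultured overnight at 37 °C in low-serum Opti-MEM. Next, titrated compounds with EC50 EGF were incubated 5 hours. Finally, CCF4 was added for 2.5 hours and the 460/530 nm ratio recorded.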

In test [3] the target is Cytochrome P450 1A2 (Homo sapiens) (UniProt P05177). The test can be described thus: p450-cyp1a2 (AID 410; calls by dose curve; note: potency is the fitted concentration of half-maximal effect). The conditions noted are these: recombinant CYP1A2, luciferin-ME demethylation, luminescence; series mostly up to 11.4 µM. The essentials:
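20nM CYP1A2 with 100uM Luciferin-ME (at Km) in 100mM KPO4; compound preincubated 10 min, NADPH regeneration added, 60 min at room temperature. Luciferin quantified by luminescence after detection reagent; normalized to 57 uM furafylline.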

Test [4] can be described thus: NFAT Signaling Pathway (AID 444).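 Note: carbachol stimulus at about its EC50 of 1 µM final; % is set by controls: 0 for no effect and ±100 for the full control effect.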 The conditions noted are these: Jurkat NFAT-bla M1, carbachol, beta-lactamase ratio, 5 h; at 7.69 µM (top of the series) unless noted. The essentials:
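Jurkat cells with NFAT-driven β-lactamase reporter and co-expressed M1 receptor, stimulated with carbachol (final 1 uM, ~EC50), compound titration, 5 h at 37 °C. CCF4 loaded 1 h at RT; 460/530 nm ratio gave %activity and AC50.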

Test [5] in a line: Stat Signaling Pathway (AID 446).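 Note: ME-180 cervical cancer cells given 40 pM IL-6 alongside compound; SIE-controlled beta-lactamase reporter measured as 460/530 nm FRET emission ratio; % is set by controls: 0 for no effect and ±100 for the full control effect.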 The conditions noted are these: ME-180 SIE beta-lactamase reporter, IL-6 stimulated, 5 h; at 7.69 µM (top of the series) unless noted. The essentials: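 Screening format detects activators and inhibitors alike: ME-180 SIE-bla cells stimulated at 40 pM IL-6 for 5 hrs with compound, then dual-emission beta-lactamase read at 405 nm excitation.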

The target of test [6] is Glucocorticoid receptor (Homo sapiens) (UniProt P04150). The test can be described thus: GR-GFP Redistribution (AID 450;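 active = compounds whose dose series gives a full or clear partial fitted curve of increased nuclear translocation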; note: potency is the fitted concentration of half-maximal effect). The conditions noted are these: U2OS GR-GFP nuclear translocation, laser cytometry, 2 h.
Sequence of Glucocorticoid receptor (Homo sapiens) (P04150 whole entry, looked up): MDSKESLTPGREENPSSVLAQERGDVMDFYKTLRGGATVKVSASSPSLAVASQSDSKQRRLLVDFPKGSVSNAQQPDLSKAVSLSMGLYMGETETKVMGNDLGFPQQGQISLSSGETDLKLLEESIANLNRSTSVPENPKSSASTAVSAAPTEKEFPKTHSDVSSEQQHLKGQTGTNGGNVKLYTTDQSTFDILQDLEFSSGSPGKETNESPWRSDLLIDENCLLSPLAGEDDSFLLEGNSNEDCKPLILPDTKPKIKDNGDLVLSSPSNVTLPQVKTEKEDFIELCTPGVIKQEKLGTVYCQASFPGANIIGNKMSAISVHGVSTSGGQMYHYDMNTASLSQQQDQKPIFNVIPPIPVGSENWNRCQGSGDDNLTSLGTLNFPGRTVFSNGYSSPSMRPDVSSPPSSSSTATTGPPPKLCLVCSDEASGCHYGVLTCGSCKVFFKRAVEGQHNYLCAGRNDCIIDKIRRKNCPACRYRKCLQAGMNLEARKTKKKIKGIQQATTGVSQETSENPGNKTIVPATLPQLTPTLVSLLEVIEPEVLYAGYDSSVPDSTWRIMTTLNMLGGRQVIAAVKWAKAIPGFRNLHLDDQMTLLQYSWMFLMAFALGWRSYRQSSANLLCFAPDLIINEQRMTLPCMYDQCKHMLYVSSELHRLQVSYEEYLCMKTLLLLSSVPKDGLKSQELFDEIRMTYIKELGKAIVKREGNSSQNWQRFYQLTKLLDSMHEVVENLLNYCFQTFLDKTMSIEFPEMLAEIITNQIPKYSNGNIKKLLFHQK
Test [7] shares this target. Briefly: GR-EFC Redistribution (AID 451; calls by dose curve; note: potency is the fitted concentration of half-maximal effect). The conditions noted are these: CHO-K1 GR-EFC translocation, beta-gal luminescence, 2 h. An outline of the steps:
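CHO-K1 cells expressing nuclear EA and GR-ED fragments of b-gal; compounds titrated up to 46 uM final, 2 h at 37 C. GR nuclear translocation read as complemented b-gal luminescence after 1 h RT detection.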

Test [8] concerns the target Mitogen-activated protein kinase 10 (Mus musculus) (UniProt Q61831). Briefly: JNK3 AlphaScreen Assay (AID 530).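 Note: kinase came from lysate of stimulated human HepG2 cells; signal reports phosphorylation of biotinylated GST-cJun 1-79 at Ser73 with 10 µM ATP; % is set by controls: 0 for no effect and ±100 for the full control effect.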 The conditions noted are these: JNK3 lysate, c-Jun phosphorylation; series mostly up to 11.4 µM. The essentials: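 Pre-activated (IL-1β/TNFα) JNK3 in HepG2 lysates phosphorylates biotin-GST-cJun(1-79), 10 uM ATP; anti-phospho-cJun(Ser73) AlphaScreen read at room temperature, pH 7.6 Tris buffer. Compounds pre-incubated 15 min as titrations.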

Test [9] addresses 3',5'-cyclic-AMP phosphodiesterase 4B (Homo sapiens) (UniProt Q07343). The test can be described thus: qHTS Assay for Inhibitors of PDE-IV (AID 607; active = well fitted activation curve with a large enough effect in the main read-out, with a control signal flat, not every such curve was filed as active; note: % of control where 0% means no effect). The conditions noted are these: HEK293 ACTOne CNG channel cells, membrane potential fluorescence; series mostly up to 22.9 µM. An outline of the steps: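 The readout is membrane depolarisation from a cAMP-sensing CNG channel, detected with a potential dye at ex 535/em 590. Cells were HEK293-derived (endogenous PDE-IV) at 1000 cells/well, titrated up to 22.9 uM final.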

In test [10] the target is Cytochrome P450 2C9 (Homo sapiens) (UniProt P11712). The test can be described thus: qHTS Assay for Inhibitors and Substrates of Cytochrome P450 2C9 (AID 883; active = well fitted curve in the direction sought with a large enough effect; an effect the other way counts as inactive or inconclusive; note: nearly all actives have a fitted effect of over 60% in size; note: potency is the fitted concentration of half-maximal effect). The conditions noted are these: recombinant CYP2C9, luciferin-H luminescence, 60 min; series mostly up to 11.4 µM. An outline of the steps: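 Signal: luciferase luminescence reporting luciferin produced by CYP2C9. Conditions: 10nM enzyme, Luciferin-H 100uM at KM, 25mM KPO4, 37C, 60 min NADPH-driven reaction. Reference: 57uM sulphaphenazole as 100% inhibition.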
Sequence of Cytochrome P450 2C9 (Homo sapiens) (P11712 whole entry, looked up): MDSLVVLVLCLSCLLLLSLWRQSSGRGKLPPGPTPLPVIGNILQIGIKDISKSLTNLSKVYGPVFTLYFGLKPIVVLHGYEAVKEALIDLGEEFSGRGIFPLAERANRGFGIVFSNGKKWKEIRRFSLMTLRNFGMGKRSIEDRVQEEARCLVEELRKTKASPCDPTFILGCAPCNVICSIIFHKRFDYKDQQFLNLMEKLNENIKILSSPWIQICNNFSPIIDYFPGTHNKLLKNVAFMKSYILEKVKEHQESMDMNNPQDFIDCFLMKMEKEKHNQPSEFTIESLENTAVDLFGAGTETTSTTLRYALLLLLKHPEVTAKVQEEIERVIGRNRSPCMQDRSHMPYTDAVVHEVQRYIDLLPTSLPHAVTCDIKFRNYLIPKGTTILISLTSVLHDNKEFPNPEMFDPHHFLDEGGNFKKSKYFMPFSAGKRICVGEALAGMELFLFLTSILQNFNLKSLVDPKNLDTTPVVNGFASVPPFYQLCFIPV

Test [11] concerns the target Cytochrome P450 3A4 (Homo sapiens) (UniProt P08684). Briefly: qHTS Assay for Activators of Cytochrome P450 3A4 (AID 885; active = well fitted curve in the direction sought with a large enough effect; an effect the other way counts as inactive or inconclusive; note: nearly all actives have a fitted effect of over 65% in size). The conditions noted are these: recombinant CYP3A4, Luciferin-PPXE luminescence, 60 min; series mostly up to 11.4 µM. The essentials: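 Steps: enzyme/substrate mix dispensed; compound added, 10 min RT; NADPH regeneration solution added, 60 min RT; luciferin detection buffer stops reaction; 20 min later luminescence measured.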

The nature of test [12]: qHTS Assay for Identification of Small Molecule Agonists for Hypoxia Response Element Signaling Pathway (AID 914; active = well fitted activation curve with a large enough effect in the signal ratio, with a control signal flat, not every such curve was filed as active; the % refers to the signal ratio; note: % of control where 0% means no effect). The conditions noted are these: ME-180 (cervical carcinoma) HRE-bla reporter, beta-lactamase ratio, CoCl2, 17 h; activation: active compounds read high. An outline of the steps: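 Positive modulation of EC50 CoCl2-induced hypoxia response element signaling is measured in ME-180 cells with a beta-lactamase reporter. Compounds are titrated, incubation runs 17 hours, and %Activity derives from the blue/green ratio.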

For test [13], the target named is Cytochrome P450 3A4 (Homo sapiens) (UniProt P08684). Briefly: qHTS Assay for Inhibitors and Substrates of Cytochrome P450 3A4 (AID 884; active = well fitted curve in the direction sought with a large enough effect; an effect the other way counts as inactive or inconclusive; note: % is set by controls: 0 for no effect and ±100 for the full control effect; nearly all actives have a fitted effect of over 50% in size). The conditions noted are these: recombinant CYP3A4, Luciferin-PPXE luminescence; series mostly up to 57.1 µM. The essentials: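 20 nM human CYP3A4 with 25 uM Luciferin-PPXE (at KM) in 200 mM KPO4, preincubated 10 min with compound; NADPH regeneration started a 60 min RT reaction. Luciferin detected by luminescence, normalized to 57 uM ketoconazole as full inhibition.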
Sequence of Cytochrome P450 3A4 (Homo sapiens) (P08684 whole entry, looked up): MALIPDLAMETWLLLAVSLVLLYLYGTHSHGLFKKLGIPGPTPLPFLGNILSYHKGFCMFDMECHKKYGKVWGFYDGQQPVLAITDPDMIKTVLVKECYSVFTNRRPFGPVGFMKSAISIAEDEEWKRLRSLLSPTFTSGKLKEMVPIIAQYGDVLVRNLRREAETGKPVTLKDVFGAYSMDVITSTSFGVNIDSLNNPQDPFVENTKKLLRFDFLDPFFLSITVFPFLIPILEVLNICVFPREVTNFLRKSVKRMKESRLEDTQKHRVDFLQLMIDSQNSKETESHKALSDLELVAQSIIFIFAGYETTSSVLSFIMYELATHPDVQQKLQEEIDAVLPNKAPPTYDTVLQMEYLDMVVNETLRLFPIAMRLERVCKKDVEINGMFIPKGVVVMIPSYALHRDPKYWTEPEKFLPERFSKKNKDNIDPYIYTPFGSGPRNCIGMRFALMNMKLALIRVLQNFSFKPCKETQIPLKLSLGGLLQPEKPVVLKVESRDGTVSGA

For test [14], the target named is Cytochrome P450 2D6 (Homo sapiens) (UniProt P10635). Briefly: qHTS Assay for Inhibitors and Substrates of Cytochrome P450 2D6 (AID 891; active = well fitted curve in the direction sought with a large enough effect; an effect the other way counts as inactive or inconclusive;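 note: luciferin methyl ether substrate demethylated by CYP2D6 with NADPH regeneration; % is set by controls: 0 for no effect and ±100 for the full control effect; nearly all actives have a fitted effect of over 60% in size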). The conditions noted are these: recombinant CYP2D6, luciferin-ME EGE luminescence; series mostly up to 11.4 µM. An outline of the steps: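 Human CYP2D6 (5 nM) with 30 uM Luciferin-ME EGE (at Km) in 100 mM KPO4, compound preincubated 10 min, then NADPH regeneration system for 60 min at room temperature. Luciferin read by luminescence; normalized to 1.43 uM quinidine.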
Sequence of Cytochrome P450 2D6 (Homo sapiens) (P10635 whole entry, looked up): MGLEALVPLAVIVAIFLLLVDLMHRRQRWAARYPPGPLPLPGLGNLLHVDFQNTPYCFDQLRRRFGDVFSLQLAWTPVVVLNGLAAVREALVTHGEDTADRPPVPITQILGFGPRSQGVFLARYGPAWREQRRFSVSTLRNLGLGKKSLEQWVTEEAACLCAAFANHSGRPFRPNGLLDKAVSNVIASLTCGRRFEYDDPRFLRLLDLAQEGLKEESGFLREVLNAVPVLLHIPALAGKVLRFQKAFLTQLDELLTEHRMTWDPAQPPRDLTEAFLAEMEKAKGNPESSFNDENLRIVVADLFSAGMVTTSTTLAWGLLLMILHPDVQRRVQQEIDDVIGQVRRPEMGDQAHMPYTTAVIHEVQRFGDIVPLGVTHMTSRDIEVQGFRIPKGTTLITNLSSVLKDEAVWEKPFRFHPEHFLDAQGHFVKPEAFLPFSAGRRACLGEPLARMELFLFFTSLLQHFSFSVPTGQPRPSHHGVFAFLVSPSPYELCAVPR

For test [15], the target named is Cytochrome P450 2C19 (Homo sapiens) (UniProt P33261). The test can be described thus: qHTS Assay for Inhibitors and Substrates of Cytochrome P450 2C19 (AID 899; active = well fitted curve in the direction sought with a large enough effect; an effect the other way counts as inactive or inconclusive; note: potency is the fitted concentration of half-maximal effect; nearly all actives have a fitted effect of over 60% in size). The conditions noted are these: recombinant CYP2C19, luciferin-H EGE luminescence; series mostly up to 11.4 µM. The essentials: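 Signal comes from luciferase acting on luciferin released by CYP2C19-mediated hydroxylation of Luciferin-H EGE, 10uM (KM). Assay mix: 5nM enzyme, 50mM KPO4; 60 min at 37C with NADPH regeneration. Data normalized against 57uM ketoconazole.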
Sequence of Cytochrome P450 2C19 (Homo sapiens) (P33261 whole entry, looked up): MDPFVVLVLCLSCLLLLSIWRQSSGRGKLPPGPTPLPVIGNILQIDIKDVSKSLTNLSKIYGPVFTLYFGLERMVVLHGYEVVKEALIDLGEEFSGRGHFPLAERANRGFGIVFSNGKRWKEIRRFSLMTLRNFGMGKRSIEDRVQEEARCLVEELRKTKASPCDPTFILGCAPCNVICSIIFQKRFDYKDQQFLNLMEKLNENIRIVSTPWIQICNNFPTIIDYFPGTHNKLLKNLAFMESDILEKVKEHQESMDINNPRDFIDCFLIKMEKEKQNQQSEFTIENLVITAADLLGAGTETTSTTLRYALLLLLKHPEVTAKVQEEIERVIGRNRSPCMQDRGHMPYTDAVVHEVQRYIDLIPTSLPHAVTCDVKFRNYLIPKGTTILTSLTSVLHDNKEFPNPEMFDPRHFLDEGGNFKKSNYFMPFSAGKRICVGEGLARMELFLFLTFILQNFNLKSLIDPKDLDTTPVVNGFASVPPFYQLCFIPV

This is an account of results in PubChem BioAssay (NCATS).

A number with no mark means an inactive call. Results filed as inconclusive are left out. Calls of active or inactive are those of the source. Unless noted, calls come from the whole dose curve; as a rule, active = well fitted curve in either direction with a large enough effect (not every such curve was filed as active); inconclusive = small, poorly fitted or top-dose-only effect, or another doubt; inactive = flat fitted curve, though single readings scatter. A value given as a limit tells only on which side of the number the result lay.

Sequence of Cytochrome P450 1A2 (Homo sapiens) (P05177 whole entry, looked up): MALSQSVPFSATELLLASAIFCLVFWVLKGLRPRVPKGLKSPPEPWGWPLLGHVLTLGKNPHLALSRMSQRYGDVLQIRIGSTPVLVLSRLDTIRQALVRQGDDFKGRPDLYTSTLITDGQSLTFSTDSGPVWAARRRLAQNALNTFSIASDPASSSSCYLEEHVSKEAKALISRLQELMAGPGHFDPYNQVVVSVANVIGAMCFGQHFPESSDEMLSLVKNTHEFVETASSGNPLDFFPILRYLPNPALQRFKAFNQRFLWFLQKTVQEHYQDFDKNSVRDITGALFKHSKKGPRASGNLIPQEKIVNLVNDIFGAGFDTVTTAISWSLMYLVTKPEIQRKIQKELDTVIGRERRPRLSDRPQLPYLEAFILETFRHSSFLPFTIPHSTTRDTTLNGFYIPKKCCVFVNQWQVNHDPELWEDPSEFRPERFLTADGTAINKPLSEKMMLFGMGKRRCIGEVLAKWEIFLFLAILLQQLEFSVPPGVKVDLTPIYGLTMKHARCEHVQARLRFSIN
Sequence of 3',5'-cyclic-AMP phosphodiesterase 4B (Homo sapiens) (Q07343 whole entry, looked up): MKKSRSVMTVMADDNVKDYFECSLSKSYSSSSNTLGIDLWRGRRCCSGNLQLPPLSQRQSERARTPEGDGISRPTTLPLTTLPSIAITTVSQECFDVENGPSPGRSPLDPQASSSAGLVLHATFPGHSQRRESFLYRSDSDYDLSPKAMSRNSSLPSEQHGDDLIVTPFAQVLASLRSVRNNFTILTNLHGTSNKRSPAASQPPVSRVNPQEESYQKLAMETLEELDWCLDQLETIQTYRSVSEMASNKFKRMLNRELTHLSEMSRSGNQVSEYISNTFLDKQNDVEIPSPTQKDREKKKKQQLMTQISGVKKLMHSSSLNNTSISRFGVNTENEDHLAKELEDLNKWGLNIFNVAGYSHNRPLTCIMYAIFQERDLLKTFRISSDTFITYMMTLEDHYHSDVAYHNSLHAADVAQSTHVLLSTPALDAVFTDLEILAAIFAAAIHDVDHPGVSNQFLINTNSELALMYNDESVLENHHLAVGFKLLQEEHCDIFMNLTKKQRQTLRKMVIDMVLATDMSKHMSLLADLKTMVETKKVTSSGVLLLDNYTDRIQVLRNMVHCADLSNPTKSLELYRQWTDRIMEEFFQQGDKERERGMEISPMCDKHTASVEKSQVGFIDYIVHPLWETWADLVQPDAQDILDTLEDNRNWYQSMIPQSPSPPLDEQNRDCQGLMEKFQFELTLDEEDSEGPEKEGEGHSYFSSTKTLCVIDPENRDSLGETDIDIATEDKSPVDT

`COc1ccc(/C=C(\C#N)C(N)=O)c(OC)c1`: the Potency was more than 11.4 µM in test [1], 1.58 µM (active) in test [3], more than 46 µM in test [6] and more than 9.22 µM in test [7]. Also, the activity change, negative = inhibition in [2] is 2.38%; in test [4] it was 17.1%. Besides, in test [5], the activity, negative = inhibition is 3.37%. Moreover, the Potency result in test [8], in test [9], in [10] and in [11] was “inactive” each time. Moreover, the activation in test [12] is -21.9%.
`O=C(O)c1nn(-c2ccc(Cl)cc2)c2c1C(=O)c1ccccc1C2=O`: the Potency in test [1] is more than 11.4 µM; in test [3], 0.251 µM (active); in test [6], more than 46 µM; in test [7], more than 9.22 µM. Moreover, the activity change, negative = inhibition in [2] was -2.08%; in test [4], -17.6%. Also, the activity, negative = inhibition in [5] was 2.2%. Also, the Potency result in [8] and in [9] was “inactive” in each case.
On to `Cc1cc(SCC(=O)c2ccccc2)nc2ccccc12`, for which the Potency in [1] is more than 11.4 µM; in [3], 0.398 µM (active); in test [6], more than 46 µM; in [7], more than 9.22 µM; in [15] it was 0.398 µM (active). Besides, the figures for the activity change, negative = inhibition in [2], in test [4] and in test [13] were -8.06%, 13.7% and -103% [at 11.4 µM], respectively. In addition, in test [5], the activity, negative = inhibition was 9.67%. Also, the Potency result in [8], in test [9], in test [10] and in test [14] was “inactive” each time.
In the case of `CC1=C/C(=N/O)C([C@H]2C=C(C)CC(C)(C)[C@@H]2O)C(C)(C)C1` (stereo not given in full), the Potency is more than 11.4 µM in test [1]; more than 46 µM in test [6]; more than 9.22 µM in [7]; 2.51 µM (active) in test [10]; 1.58 µM (active) in [15]. Also, the figures for the activity change, negative = inhibition in test [2] and in [4] were -3.8% and -18%, respectively. The Potency result in [3], in [8], in test [9] and in test [11] was “inactive” each time. Moreover, the activity, negative = inhibition in test [5] is 0.535%.
Turning to `Cc1[nH]c2ccccc2c1-c1cc(-c2cc(-c3c(C)[nH]c4ccccc34)on2)no1`, the Potency in test [1] was more than 11.4 µM; in [3], 0.398 µM (active); in test [6], more than 46 µM; in test [7] it was more than 9.22 µM. For the same compound, the activity change, negative = inhibition in [2] is 5.07%; in test [4], -7.58%. Besides, in test [5], the activity, negative = inhibition was -1.93%. For the same compound, the Potency result in test [8], in [9] and in [10] was “inactive” throughout.
For `NS(=O)(=O)c1ccc(N=Nc2c(O)c(C(=O)O)cc3ccccc23)cc1`, the Potency was more than 11.4 µM in test [1], more than 46 µM in test [6] and more than 9.22 µM in test [7]. The activity change, negative = inhibition in test [2] was 1.12%; in test [4], 3.68%. The Potency entry in test [3], in test [8] and in [9] was “inactive” throughout. In addition, the activity, negative = inhibition in test [5] was 5.99%.
